Assay results from article PMC4336329 (PLoS ONE, 2015).
In all, about 310,000 compounds went through this assay and about 2,200 (0.71%) showed an effect of 50% or more. The effect is printed as a negative number. Many of the other results were omitted from the sample, so strong results are more common in it than they were.

biological target: human ether-à-go-go-related gene (hERG) potassium channel (human, UniProt Q12809); test: primary screen, population patch clamp on CHO cells stably expressing hERG; higher = less effect of the substance
Sequence (Q12809 whole entry, looked up): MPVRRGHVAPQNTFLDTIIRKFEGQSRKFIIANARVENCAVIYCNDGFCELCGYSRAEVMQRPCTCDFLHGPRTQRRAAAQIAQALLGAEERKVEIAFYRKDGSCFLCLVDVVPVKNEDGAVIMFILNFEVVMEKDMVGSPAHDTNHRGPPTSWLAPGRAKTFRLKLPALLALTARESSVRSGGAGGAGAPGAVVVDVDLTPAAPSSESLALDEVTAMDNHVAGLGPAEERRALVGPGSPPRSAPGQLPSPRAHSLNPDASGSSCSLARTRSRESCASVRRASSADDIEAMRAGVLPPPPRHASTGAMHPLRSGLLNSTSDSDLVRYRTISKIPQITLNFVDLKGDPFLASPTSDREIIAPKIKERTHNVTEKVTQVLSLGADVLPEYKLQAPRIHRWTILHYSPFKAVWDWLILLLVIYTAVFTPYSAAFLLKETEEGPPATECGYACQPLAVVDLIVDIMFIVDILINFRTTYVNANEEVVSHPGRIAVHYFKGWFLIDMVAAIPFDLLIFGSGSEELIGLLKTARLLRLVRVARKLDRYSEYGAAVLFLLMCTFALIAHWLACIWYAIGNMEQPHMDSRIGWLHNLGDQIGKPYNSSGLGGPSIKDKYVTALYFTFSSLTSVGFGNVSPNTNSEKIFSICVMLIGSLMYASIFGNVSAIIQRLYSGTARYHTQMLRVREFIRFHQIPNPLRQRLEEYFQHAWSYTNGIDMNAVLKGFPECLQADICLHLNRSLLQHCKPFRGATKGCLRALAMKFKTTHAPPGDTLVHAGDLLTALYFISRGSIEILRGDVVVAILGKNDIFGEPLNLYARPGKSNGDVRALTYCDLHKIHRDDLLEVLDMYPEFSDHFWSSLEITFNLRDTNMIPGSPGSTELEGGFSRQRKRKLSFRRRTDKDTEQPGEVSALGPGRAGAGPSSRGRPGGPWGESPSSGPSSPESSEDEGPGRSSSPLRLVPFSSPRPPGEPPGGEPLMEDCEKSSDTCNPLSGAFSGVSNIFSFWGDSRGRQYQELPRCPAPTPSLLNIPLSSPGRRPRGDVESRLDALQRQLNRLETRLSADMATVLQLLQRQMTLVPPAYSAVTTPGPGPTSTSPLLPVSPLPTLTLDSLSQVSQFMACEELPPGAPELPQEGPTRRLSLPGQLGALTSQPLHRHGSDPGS

Going from `COC(=O)c1cc(S(=O)(=O)Nc2cccc(S(N)(=O)=O)c2)oc1C` to `Cc1ccc(NC(=O)c2ccsc2)cc1NS(C)(=O)=O`, the “hERG current change (%, negative = inhibition) at 1uM” value rises from 8.79% to 15.1%.

First: COCCn1c(SCC(=O)c2c(N)n(C3CC3)c(=O)[nH]c2=O)nnc1-c1ccc(Cl)cc1
Second: CCC(=O)Nc1ccc(-c2nnc(SCC(=O)NCC3CCCO3)n2C)cc1 (stereo not shown)
The “hERG current change (%, negative = inhibition) at 1uM” value of the first is lower: 13.5% for the first, 14.4% for the second.

Going from `CN(Cc1ccccc1)C(=O)N1CCOCC1` to `Cl.O=C(O)CN1C2=NCCCN2c2ccccc21`, the “hERG current change (%, negative = inhibition) at 1uM” value falls from 17.7% to 15.8%.

Going from `CCOC(=O)N1CCN(c2ncnc3c2oc2nc(C(C)C)c4c(c23)CCC4)CC1` to `Cc1ccc(C)c2c(N)c3c(nc12)CCCCC3.O=C(O)c1cncc(Br)c1`, the “hERG current change (%, negative = inhibition) at 1uM” value falls from 6.16% to -51.9%.

Going from `Cc1ccsc1C(=O)C1CCCN(Cc2cnc(N)nc2)C1` (stereo not shown) to `Cc1ncc(CN2CCCC(C(=O)c3sccc3C)C2)s1` (stereo not shown), the “hERG current change (%, negative = inhibition) at 1uM” value rises from 4.23% to 12.5%.

Going from `Cc1ccsc1C(=O)C1CCCN(Cc2ccccc2O)C1` (stereo not shown) to `Cc1ccsc1C(=O)C1CCCN(Cc2cccn2-c2ccccn2)C1` (stereo not shown), the “hERG current change (%, negative = inhibition) at 1uM” value falls from -3.16% to -81.7%.

First: Cc1ccsc1C(=O)C1CCCN(Cc2cccn2-c2ccc(Cl)cn2)C1 (stereo not shown)
Second: Cc1ccsc1C(=O)C1CCCN(Cc2ccn[nH]2)C1 (stereo not shown)
The “hERG current change (%, negative = inhibition) at 1uM” value of the first is lower: -84.3% for the first, 9.05% for the second.

Going from `CCOc1ccccc1OCC(=O)Nc1ccc(S(=O)(=O)Nc2nc(C)cc(C)n2)cc1` to `COc1ccc(NC(=O)Cn2nnc(-c3ccccc3F)n2)cc1`, the “hERG current change (%, negative = inhibition) at 1uM” value rises from 0.94% to 8.09%.

Going from `Cc1ccc(S(=O)(=O)c2c(C)nn(-c3ccccc3)c2OC(=O)c2ccco2)cc1` to `Cc1ccc(NC(=O)Cn2cccc2C2=NC(c3ccccc3)CO2)c(C)c1` (stereo not shown), the “hERG current change (%, negative = inhibition) at 1uM” value falls from 5.81% to 3.9%.

Compared with `CC(C)c1ccc2c(c1)[C@H]1OCC[C@H]1[C@@H](c1cccs1)N2`, `O=C1c2ccsc2SCCN1Cc1cccc(Cl)c1` is higher in “hERG current change (%, negative = inhibition) at 1uM” value: 4.11% for the first, 8.86% for the second.

Going from `CCOC(=O)C(C)Oc1ccc(C2NC(=O)NC(C)=C2C(C)=O)cc1Br` (stereo not shown) to `CCOC(=O)C(C)Oc1cccc2c(=O)n(CC(=O)N3CCCc4ccccc43)ccc12` (stereo not shown), the “hERG current change (%, negative = inhibition) at 1uM” value rises from 4.32% to 15.8%.

Compared with `Cc1cc(Br)c2nc3c(c(C(=O)O)c2c1)CCCCC3`, `CN1CCCCc2c1nc1ccccc1c2N.O=C(O)c1cncc(Br)c1` is lower in “hERG current change (%, negative = inhibition) at 1uM” value: 7.18% for the first, -79.7% for the second.

Compared with `Cc1cccc2c(N)c3c(nc12)N(C)CC3.O=C(O)C(=O)O`, `CN1CCc2c1nc1ccccc1c2N.O=C(O)c1cc([N+](=O)[O-])ccc1Cl` is higher in “hERG current change (%, negative = inhibition) at 1uM” value: 7.57% for the first, 7.96% for the second.

Compared with `O=C(O)c1cncc(Br)c1`, `CCCCNC(=O)/C(=C\c1ccc([N+](=O)[O-])o1)NC(=O)c1ccccc1` is lower in “hERG current change (%, negative = inhibition) at 1uM” value: 8.7% for the first, -6.47% for the second.

First: C[n+]1c2n(c3ccccc31)N=C(c1ccc(Cl)cc1)CS2.[Br-]
Second: C[n+]1c2n(c3ccccc31)N=C(c1ccc(Br)cc1)CS2.[Br-]
The “hERG current change (%, negative = inhibition) at 1uM” value of the first is higher: -51.9% for the first, -53.1% for the second.

First: C[n+]1c2n(c3ccccc31)N=C(c1ccccc1)CS2.[Br-]
Second: C[n+]1c2n(c3ccccc31)N=C(c1ccc(-c3ccccc3)cc1)CS2.[Br-]
The “hERG current change (%, negative = inhibition) at 1uM” value of the first is higher: -17.3% for the first, -39% for the second.

Compared with `Cc1cc(Cn2nnc3ccccc32)c(O)c(C(C)(C)C)c1`, `C[n+]1c2n(c3ccccc31)N=C(c1cc(C(C)(C)C)c(O)c(C(C)(C)C)c1)CS2.[Br-]` is lower in “hERG current change (%, negative = inhibition) at 1uM” value: 23.6% for the first, -63.5% for the second.

Compared with `COc1ccc(C2=Nn3c([n+](C)c4ccccc43)SC2)cc1.[Br-]`, `CC1Sc2n(c3ccccc3[n+]2C)N=C1c1ccccc1.[Br-]` (stereo not shown) is lower in “hERG current change (%, negative = inhibition) at 1uM” value: -13.2% for the first, -16.8% for the second.

Going from `Cc1ccc(-c2nnc3n2N=C(c2ccc(Br)cc2)CS3)cc1` to `Cc1ccc(CN2C3=NCCN3c3ccccc32)cc1.Cl`, the “hERG current change (%, negative = inhibition) at 1uM” value falls from 4.56% to -23.5%.

Compared with `COc1ccc(NC(=O)CN2C(=O)C(C)SC(C)C2=O)cc1` (stereo not shown), `CCCOC(=O)c1ccc(NC(=O)CN(C)Cc2cccs2)cc1` is higher in “hERG current change (%, negative = inhibition) at 1uM” value: 6.14% for the first, 11.8% for the second.

First: Cn1c(-[n+]2c(-c3ccccc3)cc(-c3ccccc3)cc2-c2ccccc2)nc2c([N+](=O)[O-])cccc21.[I-]
Second: CN(C)C(=O)/C(=C/c1ccc(-c2cccc([N+](=O)[O-])c2)o1)NC(=O)c1ccccc1
The “hERG current change (%, negative = inhibition) at 1uM” value of the first is lower: -6.1% for the first, 5.68% for the second.

Compared with `Cc1ccc(C(=O)N/C(=C\c2ccc(-c3ccccc3[N+](=O)[O-])o2)C(=O)NCCN(C)C)cc1`, `Cc1ccc(C(=O)N/C(=C\c2ccc(-c3ccccc3[N+](=O)[O-])o2)C(=O)NCCCN(C)C)cc1` is higher in “hERG current change (%, negative = inhibition) at 1uM” value: -29.7% for the first, -14.9% for the second.

Compared with `Cc1ccc(C(=O)N/C(=C/c2ccc(-c3ccc([N+](=O)[O-])cc3)o2)C(=O)NCCCN(C)C)cc1`, `CN(C)CCCNC(=O)/C(=C/c1ccc(-c2ccc([N+](=O)[O-])cc2)o1)NC(=O)c1ccccc1` is higher in “hERG current change (%, negative = inhibition) at 1uM” value: -78% for the first, -52.5% for the second.

First: CN(Cc1cccc2cnccc12)C(=O)c1cc(COc2ccc(F)cc2Cl)on1
Second: O=C(Oc1ccc(-c2nccc(-c3ccccn3)n2)cc1)c1cccc(C(F)(F)F)c1
The “hERG current change (%, negative = inhibition) at 1uM” value of the first is higher: 19.5% for the first, 5.53% for the second.

First: Cc1cc(C)nc(SCC(=O)N(C)CC(=O)Nc2c(Cl)cccc2Cl)n1
Second: Cc1ccc(Cl)cc1NC(=O)CCS(=O)(=O)c1cccc2nonc12
The “hERG current change (%, negative = inhibition) at 1uM” value of the first is lower: 7.52% for the first, 10.8% for the second.

First: Cc1cc(C)n(-c2nc(C)nc(NCc3ccccc3)n2)n1
Second: CNc1nc(C)nc(-n2nc(C)cc2C)n1
The “hERG current change (%, negative = inhibition) at 1uM” value of the first is lower: -61.6% for the first, 9.5% for the second.

Going from `Cc1cc(C)n(-c2nc(Nc3ccccc3)nc(-n3nc(C)cc3C)n2)n1` to `Cc1cc2c(cc1C)N(Cc1ccc(Cl)cc1)C1=NCCCN12`, the “hERG current change (%, negative = inhibition) at 1uM” value falls from 12.1% to -28.4%.

Going from `COc1ccc(N2CCN(C(=O)Cn3cnc4c(cnn4-c4ccccc4)c3=O)CC2)cc1` to `Cl.O=C(CN1C2=NCCCN2c2ccccc21)c1ccc(Cl)cc1Cl`, the “hERG current change (%, negative = inhibition) at 1uM” value falls from 5.22% to -82.1%.

Compared with `Cl.Clc1ccc(CN2C3=NCCN3c3ccccc32)cc1Cl`, `Cl.Clc1ccc(CN2C3=NCCN3c3ccccc32)cc1` is higher in “hERG current change (%, negative = inhibition) at 1uM” value: -72.3% for the first, -40.4% for the second.

Going from `Brc1ccc(CN2C3=NCCCN3c3ccccc32)cc1.Cl` to `Cl.Fc1ccc(CN2C3=NCCCN3c3ccccc32)cc1`, the “hERG current change (%, negative = inhibition) at 1uM” value rises from -55.6% to -32.8%.

Going from `Cl.c1ccc(CN2C3=NCCCN3c3ccccc32)cc1` to `c1ccc(CN2C3=NCCN3c3ccccc32)cc1`, the “hERG current change (%, negative = inhibition) at 1uM” value rises from -29% to 2.38%.

Compared with `Cl.Clc1ccc(CN2C3=NCCCN3c3ccccc32)cc1`, `Cl.Clc1ccc(CN2C3=NCCCN3c3ccccc32)c(Cl)c1` is higher in “hERG current change (%, negative = inhibition) at 1uM” value: -54.3% for the first, -28.2% for the second.
